Out of some 290,000 compounds screened, about 11,000 (3.8%) were called active.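 The calls were made as follows: active = mean replicate inhibition above about 79%, with every replicate also reaching it (limit read from the data); inconclusive = only one of the two criteria met; inactive = mean below limit and not every replicate reaching it.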 The list comes from a sample in which actives are over-represented; it also holds similar structures and randomly drawn compounds.

Chain of FAD-linked sulfhydryl oxidase ALR (Homo sapiens) (P55789 whole entry, looked up): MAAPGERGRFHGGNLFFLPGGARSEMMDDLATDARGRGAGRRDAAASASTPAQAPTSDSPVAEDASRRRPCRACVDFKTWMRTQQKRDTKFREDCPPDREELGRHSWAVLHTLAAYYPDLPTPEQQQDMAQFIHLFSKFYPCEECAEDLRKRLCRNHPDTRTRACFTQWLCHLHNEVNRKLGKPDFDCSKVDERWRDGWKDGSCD

This assay has as its target FAD-linked sulfhydryl oxidase ALR (Homo sapiens) (UniProt P55789). Briefly: ALR-catalysed DTT oxidation blockers – biochemical, H2O2 detection, HRP-luminol luminescence, single point, primary screen (AID 485317). As to conditions: purified ALR, hits give high values, concentration not given here.
With `CC(Oc1cccc(Cl)c1)C(=O)Nc1ccc(S(=O)(=O)Nc2ncccn2)cc1` (stereo not drawn), the inhibition was 7.5% (inactive).
The result for `CCOc1ccc(NS(=O)(=O)c2ccc(Cl)c(C(=O)N(C)Cc3cccnc3)c2)cc1` reads -9.87% (inactive); that for `CCCCN(CC)CCCNC(=O)CS(=O)(=O)Cc1nc(-c2cccc(OC)c2)oc1C`, 98.8% (active); that for `Cc1cc(Nc2ccc(Br)cc2)nc2ccccc12`, -3.49% (inactive).
Turning to `COC(=O)c1c(NC(=O)c2ccccc2F)sc2c1C(C(=O)OC)CC2` (stereo not drawn), the inhibition is 1.9% (inactive).
The result for `CC1CCCCC12NC(=O)N(CC(=O)N1CCN(c3ccccc3)CC1)C2=O` (stereo not drawn) reads 33.6% (inactive).
The result for `CCOc1ccc(C(C)NC(=O)CN2C(=O)NC3(CCCCC3)C2=O)cc1OCC` (stereo not drawn) reads -15.6% (inactive); that for `CCN(CC)CCn1c2c(c(SCC(=O)Nc3ccc(C(C)C)cc3)nc1=O)CCC2`, -219% (inactive).
In the case of `CC[N+](C)(CC)CCC[n+]1c(-c2ccccc2)c2cc(N)ccc2c2ccc(N)cc21` it was 90.7% (active).
Consider `COc1ccc(C(=O)Nc2ccccc2C(=O)NCc2ccco2)cc1`, for which the inhibition is -4.1% (inactive).
The result for `COc1ccccc1C(=O)N1CCN=C1SCc1cccnc1` reads 96.4% (active); that for `Nc1nnc(SCC(=O)Nc2ccc3nc(SCC(=O)Nc4ccccc4)sc3c2)s1`, -42% (inactive).
The result for `O=C(COc1ccccc1)N1CCN=C1SCc1cccc(F)c1` reads 15.7% (inactive).
The result for `COc1ccc2c(c1)C=CC1(O2)N(CCO)c2ccccc2C1(C)C` (stereo not drawn) reads -8.22% (inactive).
Consider `O=C(COC(=O)c1ncc(Cl)c(Cl)c1Cl)NCc1ccccc1`, for which the inhibition is -2.75% (inactive).
For `Cc1nn(-c2ccccc2)nc1C(=O)OCC(=O)N1CCCCC1C` (stereo not drawn), the inhibition is 0.513% (inactive).
The result for `O=c1[nH]c(SCc2ccccc2)nnc1-c1ccccc1` reads -6.49% (inactive).
For the compound `Cc1ccccc1-c1cc(C(=O)NCc2cccs2)n(CC2CC(c3cccnc3)=NO2)n1` (stereo not drawn), the inhibition was 8.05% (inactive).
The result for `O=C(NCCSc1ncc(-c2ccccc2)[nH]1)c1ccco1` reads 4.62% (inactive); that for `Cn1sc(NC(=O)c2ccccc2)nc1=O`, 88.6% (active).
In the case of `C[C@H]1CN([C@@H](C)CO)C(=O)Cc2cc(NS(C)(=O)=O)ccc2O[C@@H]1CN(C)CC1CC1` it was 0.795% (inactive); in that of `CC[C@@H]1Cc2cc(O)ccc2C2=C1c1ccc(O)cc1C[C@H]2CC`, 97.9% (active).
In the case of `COc1ccc(C(=O)NCC(=O)N/N=C/c2ccc([N+](=O)[O-])s2)cc1OC` it was -29.5% (inactive); in that of `O=C(CSc1nc(Nc2ccccc2)nc(N2CCOCC2)n1)Nc1cc(Cl)ccc1O`, -0.209% (inactive); in that of `CC(=O)Nc1ccc(-c2csc(NC=C3C(=O)OC(C)(C)OC3=O)n2)cc1`, 98.2% (active).
For `Cc1ccccc1N1CCN(CCCOc2ccc3c(C)cc(=O)oc3c2)CC1`, the inhibition was -0.584% (inactive).
The result for `NS(=O)(=O)c1ccc(NC2=CC(c3ccc(F)cc3)N(c3ccc(S(N)(=O)=O)cc3)C2=O)cc1` (stereo not drawn) reads 97.6% (active); that for `C[C@H](NC(=O)c1ccccc1Cl)C(=O)OCC(=O)N1CCN(c2ccccc2)CC1`, 50.7% (inactive).
The result for `CC1CCCN(Cc2nc3c(c(=O)n(C)c(=O)n3C)n2CC(=O)c2ccccc2)C1` (stereo not drawn) reads -8.6% (inactive); that for `CCOC(=O)c1sc(N)c(C#N)c1COC(=O)C1=COCCO1`, -1.4% (inactive).
The result for `O=C(O)CC1=C(Nc2ccccc2)C(=O)N(c2ccccc2)C1c1ccc(Cl)cc1` (stereo not drawn) reads 96.7% (active); that for `CCOC(=O)N1CCN(C(=O)CSc2nc(=O)n3cccc(C)c3n2)CC1`, 1.32% (inactive).
For `CN(NS(=O)(=O)c1cccs1)c1ncc(C(F)(F)F)cc1Cl`, the inhibition was -1.63% (inactive).
The result for `CC1CCc2[nH]c3ccc(C(=O)N(C)CC(=O)Nc4cccc(F)c4)cc3c2C1` (stereo not drawn) reads 2.5% (inactive); that for `Cc1ccc(NC(=O)Cc2nc(COC(=O)C(C)NS(=O)(=O)c3ccc(C)cc3)cs2)cc1` (stereo not drawn), 14% (inactive); that for `C[C@@H]1CN([C@H](C)CO)C(=O)c2cc(NC(=O)NC3CCCCC3)ccc2O[C@H]1CN(C)S(C)(=O)=O`, 0.076% (inactive).
Take `CN1CCN(C2Cc3ccc(Cl)cc3Sc3ccc(F)cc32)CC1` (stereo not drawn): the inhibition was 4.93% (inactive).
In the case of `O=S(=O)(NCC1CN(S(=O)(=O)c2ccc3c(c2)OCCO3)C1)c1c(F)cccc1F` it was -2.88% (inactive).
The result for `O=C(Nc1cccc(S(=O)(=O)N2CCOCC2)c1)C12CC3CC(CC(C3)C1)C2` reads -1.07% (inactive).
For `Cc1ccc(CNC(=O)c2ccc(CS(=O)Cc3cccc(Cl)c3)o2)cc1` (stereo not drawn), the inhibition is 92.3% (active).
The result for `COc1ccc(CNC(=O)CNC(=O)c2sc3ccccc3c2Cl)cc1OC` reads -4.54% (inactive); that for `Cc1[nH]c2ccccc2c1/C=N\NC(=O)Cn1nnc(-c2ccccc2)n1`, -18.5% (inactive).
The result for `Cc1ccc2nc(C)cc(N/N=C/c3ccc(F)cc3)c2c1` reads 68.2% (inactive); that for `Cc1cc(-c2cccs2)nc(-n2cccc2)n1`, 23.5% (inactive).
As for `O=C(NCCCO)c1cc2c([nH]c3ccccc32)c(-c2ccc(F)cc2)n1`, the inhibition was 98% (active).
In the case of `O=C(COC(=O)C1(c2ccc(F)cc2)CCCC1)N1CCNC1=O` it was 1.5% (inactive); in that of `CSCCC(NC(=O)COc1ccccc1)C(=O)OCCOc1ccc(F)cc1` (stereo not drawn), -0.0039% (inactive).
As to `COc1ccc(Br)cc1CN(C)C(=O)C1CC(=O)N(C2CCCC2)C1` (stereo not drawn), the inhibition is -9.84% (inactive).
In the case of `Nc1c(NCCc2ccccc2)c2ccccc2oc1=O` it was 98.8% (active); in that of `Cc1cc(=O)[nH]c(SCC(N)=O)c1C#N`, -1.22% (inactive).
The result for `COc1cccc(OCCOc2cccc(/C=N/n3cnnc3)c2)c1` reads -9.36% (inactive); that for `Cc1ccc(CNC(=O)COC(=O)C2CCC2)cc1`, 2.97% (inactive); that for `COc1ccc(-c2c(C#Cc3ccsc3)c3cc(-c4ccc(CN5CCOCC5)cc4)ccc3n2C)cc1`, -4.78% (inactive).
In the case of `CCCCNC(=O)N(O)C1N(/N=C/c2ccccc2O)C(=S)SC1(C)C` (stereo not drawn) it was -2.9% (inactive).
For `O=C(NCCc1ccccc1)c1ccc2c(c1)N(Cc1ccccc1)CCS2`, the inhibition is 10.1% (inactive).
The result for `Cc1noc(C)c1NC(=O)Nc1cccc2c1O[C@H](CN(C)C(=O)Nc1ccccc1)[C@@H](C)CN([C@H](C)CO)C2=O` reads 1.38% (inactive); that for `COc1cccc2sc3cc(NCC[C@@H]4CCCN4C)ccc3c(=O)c12`, -1.66% (inactive); that for `CC(OC(=O)/C=C/c1ccccc1)C(=O)Nc1ccc(C(N)=O)cc1` (stereo not drawn), -4.35% (inactive).
The result for `Cc1onc(-c2ccccc2Cl)c1C(=O)N(Cc1ccc(N(C)C)cc1)C(C)C` reads 9.74% (inactive); that for `COc1ccc(OCC(=O)NNC(=O)C2CCC2)cc1`, -2.8% (inactive); that for `O=C1Nc2ccccc2C12Nc1ccccc1S2` (stereo not drawn), 98.7% (active).
In the case of `C=CCn1c(=S)[nH]c2scc(-c3ccco3)c2c1=O` it was 98.3% (active); in that of `CCN1C(=O)[C@@H]2[C@@H](c3ccc(-c4cccc(Cl)c4)cc3)N3CCC[C@@]3(C(=O)OC)[C@@H]2C1=O`, -0.179% (inactive).
For `CC1CCc2sc(C(=O)NCC(c3ccco3)N3CCCCC3)cc2C1` (stereo not drawn), the inhibition was -3.3% (inactive).
The result for `CCc1c(O)nc(SCC(=O)Nc2ccccc2)n(C(C)CC)c1=O` (stereo not drawn) reads 98.8% (active); that for `O=C(O)c1ccc2c(c1)C(=O)N(c1ccc(/C=C/C(=O)c3ccccc3)cc1)C2=O`, 50.4% (inactive).
Turning to `CN1CCC(N(C)S(=O)(=O)c2ccc(NC(=O)c3cccc(C#N)c3)cc2)CC1`, the inhibition is -3.41% (inactive).
With `CCN(CC)CCNC(=O)c1ccc(NC(=O)c2cc(-c3ccncc3)nc3ccccc23)cc1`, the inhibition was -5.03% (inactive).
In the case of `CC(C)(C)C(=O)OCc1nc(-c2ccc(O)c(O)c2)cs1` it was 99.4% (active).
The result for `CN(c1ccccc1)S(=O)(=O)c1ccc(C(=O)N2CCN(c3ccccc3Cl)CC2)cc1` reads -8.17% (inactive); that for `CS(=O)(=O)N1CCN=C1SCc1ccc(F)cc1`, 98.4% (active).
The result for `N#CCC(=O)N/N=C/c1ccc(SCC(=O)Nc2ccccc2)o1` reads 93.3% (active); that for `CC(C)(C)OC(=O)C[C@@H]1C/C=C\C[C@@H](CC(=O)N[C@@H](CO)Cc2ccccc2)C(=O)N2CCC[C@H]2COC1=O`, -8.71% (inactive); that for `O=C(COC(=O)c1ccc(O)cc1O)c1ccc2c(c1)OCCO2`, 9.5% (inactive).
As to `Cc1ccc(Cn2c(SCC(=O)N/N=C/c3ccccc3OCC(=O)O)nc3ccccc32)cc1`, the inhibition was -5.09% (inactive).
The result for `COc1ccc(C(=O)NC(Cc2ccc(OC(=O)c3ccc(OC)cc3)cc2)C(=O)O)cc1` (stereo not drawn) reads 15.2% (inactive); that for `Cc1ccc(-c2nn(-c3cccc(F)c3)cc2CNCCc2ccncc2)o1`, -14.7% (inactive).
In the case of `O=C(CSc1nnc(Nc2ccccc2)s1)Nc1cccnc1Cl` it was 4.27% (inactive); in that of `CC(C)(C)N1CC(c2nc3ccccc3n2Cc2ccc(F)cc2)CC1=O` (stereo not drawn), -2.5% (inactive).
In the case of `CC1(c2ccccc2)NC(=O)N(CC(=O)N2CC(=O)Nc3ccccc32)C1=O` (stereo not drawn) it was -7.27% (inactive).
`CCCCN(C(=O)C1=NN(c2cc(C)ccc2C)C(=O)CC1)c1c(N)n(CCC)c(=O)[nH]c1=O`: the inhibition is 0.0423% (inactive).
The result for `Cc1ccc(C)c(OCC(=O)NNC(=O)C2CCC2)c1` reads -3.99% (inactive); that for `COc1cc(/C=N/n2c(C)n[nH]c2=S)ccc1OCc1ccccc1`, 97% (active).
The result for `O=C(O)CCC(=O)Nc1ccc(N2CCOCC2)cc1` reads -4.54% (inactive); that for `Cc1ccc(-c2cc(C(=O)N/N=C/C=C/c3ccccc3)n[nH]2)o1`, -7.61% (inactive); that for `COc1ccc(S(=O)(=O)N2CCCCCC2)cc1C(=O)N(C)Cc1cccc(OC)c1OC`, -1.21% (inactive).
The result for `Brc1ccc(CN2CC[C@H]3C=CCc4cccc(c43)C2)cc1` reads -17.1% (inactive); that for `COc1cc(Cl)c(C)cc1NC(=O)CSc1nnc(-c2cccnc2)n1Cc1ccco1`, 20.1% (inactive).

For the origin of these results see PubChem BioAssay AID485317 (Broad Institute, 2010).
